From the supplement of paper PMC9337992
± gives the standard deviation of the averaged measurements.

Assays:
Assay in all cases: cell proliferation (confluence) relative to DMSO control; higher = less growth inhibition
Conditions in all cases: 5 uM; 6 d
BT549 = test system: BT549
Method in brief: (§1)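 After adhering in 384-well plates at 500 cells per well, triple-negative breast cancer cell lines were treated for 6 d with each epigenetic chemical probe at a final 5 μM in DMSO. Four replicate wells per compound and DMSO-only wells were placed on each plate. Confluence, imaged in phase-contrast on an IncuCyte ZOOM, was scaled to the DMSO-only wells.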

CAL120 = test system: CAL120
Method in brief: as §1

HCC1143 = test system: HCC1143
Method in brief: as §1

HCC1395 = test system: HCC1395
Method in brief: as §1

HCC153 = test system: HCC153
Method in brief: as §1

HCC1806 = test system: HCC1806
Method in brief: as §1

HCC38 = test system: HCC38
Method in brief: as §1

HCC70 = test system: HCC70
Method in brief: as §1

Hs578-T = test system: Hs578-T
Method in brief: as §1

MB157 = test system: MB157
Method in brief: as §1

SUM149-PT = test system: SUM149-PT
Method in brief: as §1

SUM159-PT = test system: SUM159-PT
Method in brief: as §1

SMILES | cell proliferation (BT549) | cell proliferation (CAL120) | cell proliferation (HCC1143) | cell proliferation (HCC1395) | cell proliferation (HCC153) | cell proliferation (HCC1806) | cell proliferation (HCC38) | cell proliferation (HCC70) | cell proliferation (Hs578-T) | cell proliferation (MB157) | cell proliferation (SUM149-PT) | cell proliferation (SUM159-PT)
COc1cc(-c2cn(C)c(=O)c3cnccc23)c(OC)cc1CN(C)C | 99.729 ± 0.064% | 96.7 ± 2% | 96.9 ± 3.3% | 99.978 ± 0.01% | 55.9 ± 8.2% | 65.4 ± 6% | 99.64 ± 0.17% | 96.2 ± 2.6% | 98.52 ± 0.23% | 88.3 ± 10% | 74.4 ± 19% | 99.991 ± 0.0063%
COc1ccc(CCc2nc3cc(-c4c(C)noc4C)ccc3n2C[C@H](C)N2CCOCC2)cc1Cl | 98.71 ± 0.76% | 99.636 ± 0.017% | 98.527 ± 0.086% | 99.941 ± 0.031% | 48.7 ± 1.4% | 82.67 ± 0.12% | 99.927 ± 0.017% | 99.75 ± 0.26% | 96.9 ± 1% | 90.6 ± 2.1% | 34.4 ± 3.4% | 99.994 ± 0.0041%
CCC(=O)N1CCOc2c(cc(-c3ccc(OC)c(OC)c3)cc2OC[C@H]2CCCN(C)C2)C1 | 98 ± 1.1% | 98.2 ± 1.5% | 99.31 ± 0.35% | 99.981 ± 0.0043% | 65.2 ± 5.7% | 79 ± 6.8% | 99.89 ± 0.02% | 92.5 ± 7.2% | 97.28 ± 0.62% | 94.2 ± 4.5% | 29.9 ± 7.1% | 99.985 ± 0.014%
CCCOc1ccn2c(C(C)=O)cc(-c3ccccc3S(C)(=O)=O)c2c1 | 99.1 ± 0.35% | 99.03 ± 0.55% | 98.2 ± 1% | 99.968 ± 0.022% | 53 ± 5.5% | 81.9 ± 6.8% | 99.1 ± 0.59% | 92.2 ± 7.6% | 97.6 ± 0.9% | 76.8 ± 20% | 88.7 ± 8.8% | 99.983 ± 0.013%
O=C(/C=C/N1C[C@H]2C[C@@H]1CN2c1ccccn1)c1ccccc1O | 99.79 ± 0.1% | 93.4 ± 2.2% | 99.25 ± 0.15% | 99.895 ± 0.019% | 87.8 ± 2.8% | 99.849 ± 0.052% | 99.917 ± 0.014% | 99.13 ± 0.33% | 98.15 ± 0.9% | 98.9 ± 1% | 29.1 ± 5.7% | 99.994 ± 0.0044%
CC[C@H](C)n1cc(C)c2c(C(=O)NCc3c(C)cc(C)[nH]c3=O)cc(-c3ccc(N4CCNCC4)nc3)cc21 | 98.6 ± 2.6% | 91.6 ± 5.4% | 99.53 ± 0.32% | 99.996 ± 0.0038% | 87.9 ± 3.7% | 99.846 ± 0.034% | 99.825 ± 0.095% | 82 ± 8.6% | 97.8 ± 1.3% | 79.1 ± 14% | 90.3 ± 4.3% | 99.995 ± 0.00082%
COc1cc(C#N)ccc1S(=O)(=O)Nc1ccc2c(c1)cc(C)c(=O)n2C | 98 ± 1.4% | 98.97 ± 0.3% | 97 ± 1.3% | 99.962 ± 0.051% | 54.9 ± 7.1% | 76.1 ± 12% | 98.81 ± 0.89% | 95.8 ± 5% | 97.33 ± 0.58% | 92.5 ± 6.8% | 59.5 ± 7.1% | 99.963 ± 0.039%
Cn1cc(CCn2cnc(-c3cnn(C)c3)c2-c2ccc(C#N)cc2)cn1 | 98.99 ± 0.43% | 97.56 ± 0.71% | 98.1 ± 2.2% | 99.977 ± 0.017% | 58.1 ± 13% | 76.7 ± 11% | 99.38 ± 0.67% | 85.1 ± 8.9% | 97.89 ± 0.77% | 62.6 ± 28% | 92.6 ± 3.4% | 99.988 ± 0.012%
CCOC(=O)CCNc1cc(N2CCc3ccccc3CC2)nc(-c2cccnc2)n1 | 99.38 ± 0.4% | 94.6 ± 4.8% | 99.33 ± 0.49% | 99.887 ± 0.094% | 82.7 ± 3.2% | 99.75 ± 0.15% | 99.31 ± 0.31% | 98 ± 1.6% | 96.1 ± 2.3% | 96.1 ± 2.9% | 96 ± 3.5% | 99.982 ± 0.0074%
O=C(NC[C@H](O)CN1CCc2ccccc2C1)c1ccnc(NC2CCC2)c1 | 81.4 ± 7.7% | 90 ± 7.5% | 75.1 ± 4.7% | 99.47 ± 0.48% | 37.2 ± 9.6% | 37.5 ± 4.5% | 67.8 ± 1.2% | 95 ± 2% | 89.7 ± 4.3% | 66.5 ± 2.1% | 36.7 ± 2.9% | 99.876 ± 0.038%
CCCc1cc(C)[nH]c(=O)c1CNC(=O)c1cc(-c2ccc(N3CCN(C(C)C)CC3)nc2)cc2c1cnn2C(C)C | 21 ± 7.7% | 85.5 ± 11% | 98.86 ± 0.59% | 99.88 ± 0.14% | 91.8 ± 4.8% | 92.4 ± 6.9% | 99.93 ± 0.072% | 80 ± 8.9% | 97 ± 2% | 46.2 ± 22% | 11.5 ± 5.8% | 99.997 ± 0.002%
O=C(NCC(=O)N1CCCC1)Nc1ccc2cnccc2c1 | 97.4 ± 1.4% | 98.79 ± 0.98% | 97.5 ± 2% | 99.815 ± 0.096% | 63 ± 9.2% | 82.8 ± 2.7% | 99.873 ± 0.048% | 94.9 ± 5.1% | 96.4 ± 1.6% | 94.3 ± 5.8% | 76.9 ± 9.1% | 99.995 ± 0.0035%
CN(C)[C@H]1CN(C2CCc3cccc(F)c32)C[C@@H]1c1ccc(N2CCN(S(C)(=O)=O)CC2)cc1 (some centres not stated) | 99.839 ± 0.071% | 91.9 ± 3.3% | 99.22 ± 0.33% | 99.91 ± 0.14% | 83.7 ± 2.5% | 99.14 ± 0.58% | 99.71 ± 0.21% | 82.3 ± 13% | 97.33 ± 0.62% | 91.6 ± 4.3% | 87.8 ± 10% | 99.996 ± 0.0017%
CCCc1cc(C)n(C)c(=O)c1CN(C)C(=O)c1cc(-c2ccc(N3CCN(C(C)C)CC3)nc2)cc2c1cnn2C(C)C | 99.971 ± 0.015% | 93.4 ± 3.8% | 99.3 ± 0.59% | 99.983 ± 0.016% | 84.6 ± 3.8% | 99.889 ± 0.049% | 99.77 ± 0.13% | 97.3 ± 2.3% | 97.89 ± 0.81% | 87.5 ± 6.8% | 84.2 ± 10% | 99.997 ± 0.0012%
CC(C)N(CCCNC(=O)Nc1ccc(C(C)(C)C)cc1)C[C@H]1O[C@@H](n2cc(Br)c3c(N)ncnc32)[C@H](O)[C@@H]1O | 99.955 ± 0.014% | 98.5 ± 1.1% | 99.74 ± 0.16% | 99.977 ± 0.024% | 85.8 ± 4.9% | 99.862 ± 0.055% | 99.891 ± 0.042% | 93.6 ± 4.6% | 96.1 ± 1.3% | 89.1 ± 3.2% | 76 ± 6.9% | 99.997 ± 0.0024%
CCCc1cc(C)[nH]c(=O)c1CNC(=O)c1cc(-c2ccnc(N3CCN(C)CC3)c2)cc2c1cnn2C(C)C | 99.876 ± 0.081% | 94.6 ± 4% | 99.63 ± 0.27% | 99.992 ± 0.007% | 88.3 ± 2.3% | 99.64 ± 0.32% | 99.73 ± 0.33% | 97.6 ± 2.6% | 97.34 ± 0.48% | 95.1 ± 5.6% | 61.1 ± 10% | 99.976 ± 0.033%
